The source of these data is publication PMC7862700, “An all-to-all approach to the identification of sequence-specific readers for epigenetic DNA modifications on cytosine”.

What all share (experiment): DAPPL (digital affinity profiling via proximity ligation, sequencing); 10 mM Tris-HCl pH 7.5, 50 mM NaCl, 1 mM DTT, 4% glycerol, room temperature, 30 min; GST-TFs on glutathione beads, 16-mer random dsDNA library, 0.1% formaldehyde crosslink after washing; high values mean tight binding
One experiment deals with T1, FEV (Homo sapiens, UniProt Q99581 1-238).
T1 sequence: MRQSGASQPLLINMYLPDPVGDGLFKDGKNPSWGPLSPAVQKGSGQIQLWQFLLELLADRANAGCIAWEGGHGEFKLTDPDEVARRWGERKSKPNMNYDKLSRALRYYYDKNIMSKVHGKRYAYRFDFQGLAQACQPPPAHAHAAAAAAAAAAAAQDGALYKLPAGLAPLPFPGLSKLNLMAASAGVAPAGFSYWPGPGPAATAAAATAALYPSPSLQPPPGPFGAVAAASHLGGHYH
As to conditions: protein: recombinant; tags: N-terminal GST; dsDNA, one strand shown. In a few lines:
(§1)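 Human transcription factors fused to GST were expressed in yeast, captured on glutathione beads, given DNA barcodes and pooled with a GST-only negative control. Pools were incubated with 200 nmole of a 16-mer random double-stranded DNA library in Tris/NaCl/DTT/glycerol buffer at room temperature for 30 min. They were then washed, crosslinked with 0.1% formaldehyde, proximity-ligated (BsaI/T4 ligase, 1 h, 37 °C), PCR-amplified and sequenced on an Illumina NextSeq500. Binding signal is each 6-mer's read frequency for a factor divided by its frequency for the GST control.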

A further experiment deals with ETV5 (Homo sapiens, UniProt P41161 1-510). As to conditions: protein: recombinant; tags: N-terminal GST; dsDNA, one strand shown. An outline of the steps: as §1
The target in the next experiment is HSF1 (Homo sapiens, UniProt Q00613 1-529). Conditions: protein: recombinant; tags: N-terminal GST; chain copies: 3; dsDNA, one strand shown. An outline of the steps:
as §1

The target in another experiment is T2, SPIC (Homo sapiens, UniProt Q8N5J4 1-248).
T2 sequence: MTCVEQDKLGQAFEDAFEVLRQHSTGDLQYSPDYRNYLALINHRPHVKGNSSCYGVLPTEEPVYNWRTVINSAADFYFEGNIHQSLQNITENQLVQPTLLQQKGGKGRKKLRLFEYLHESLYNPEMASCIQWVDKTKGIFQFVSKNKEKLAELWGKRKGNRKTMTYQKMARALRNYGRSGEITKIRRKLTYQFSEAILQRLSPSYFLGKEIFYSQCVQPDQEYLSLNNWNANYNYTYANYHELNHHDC
As to conditions: protein: recombinant; tags: N-terminal GST; dsDNA, one strand shown. In a few lines: as §1

The target of another experiment is ELF4 (Homo sapiens, UniProt Q99607 1-663). As to conditions: protein: recombinant; tags: N-terminal GST; dsDNA, one strand shown. An outline of the steps: as §1
For another experiment, the target named is T3, ELK4 (Homo sapiens, UniProt P28324-2 1-405).
T3 sequence: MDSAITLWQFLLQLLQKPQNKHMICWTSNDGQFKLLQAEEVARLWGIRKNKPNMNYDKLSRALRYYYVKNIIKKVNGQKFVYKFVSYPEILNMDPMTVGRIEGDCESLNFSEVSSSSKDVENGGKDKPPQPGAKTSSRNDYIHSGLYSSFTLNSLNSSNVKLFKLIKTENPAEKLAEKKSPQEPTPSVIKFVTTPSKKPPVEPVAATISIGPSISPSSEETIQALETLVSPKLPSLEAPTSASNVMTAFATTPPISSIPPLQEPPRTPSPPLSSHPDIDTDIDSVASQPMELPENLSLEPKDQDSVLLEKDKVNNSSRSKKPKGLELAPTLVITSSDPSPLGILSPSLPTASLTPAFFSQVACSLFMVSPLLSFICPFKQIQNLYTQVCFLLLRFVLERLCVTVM
Conditions: protein: recombinant; tags: N-terminal GST; dsDNA, one strand shown. In a few lines:
as §1

In the next experiment the target is T4, ETV2 (Homo sapiens, UniProt O00321 1-342).
T4 sequence: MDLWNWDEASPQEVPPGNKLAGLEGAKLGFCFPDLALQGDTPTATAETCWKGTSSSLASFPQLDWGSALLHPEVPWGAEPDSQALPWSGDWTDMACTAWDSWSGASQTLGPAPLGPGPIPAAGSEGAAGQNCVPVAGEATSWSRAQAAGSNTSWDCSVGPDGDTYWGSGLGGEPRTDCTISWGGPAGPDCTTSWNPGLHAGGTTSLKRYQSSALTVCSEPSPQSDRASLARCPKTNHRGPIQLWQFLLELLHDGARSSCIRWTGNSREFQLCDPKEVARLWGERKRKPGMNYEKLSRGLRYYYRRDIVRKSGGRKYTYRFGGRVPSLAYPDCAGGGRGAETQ
As to conditions: protein: recombinant; tags: N-terminal GST; dsDNA, one strand shown. In a few lines:
as §1

The next experiment concerns the target T5, ELF3 (Homo sapiens, UniProt P78545 1-371).
T5 sequence: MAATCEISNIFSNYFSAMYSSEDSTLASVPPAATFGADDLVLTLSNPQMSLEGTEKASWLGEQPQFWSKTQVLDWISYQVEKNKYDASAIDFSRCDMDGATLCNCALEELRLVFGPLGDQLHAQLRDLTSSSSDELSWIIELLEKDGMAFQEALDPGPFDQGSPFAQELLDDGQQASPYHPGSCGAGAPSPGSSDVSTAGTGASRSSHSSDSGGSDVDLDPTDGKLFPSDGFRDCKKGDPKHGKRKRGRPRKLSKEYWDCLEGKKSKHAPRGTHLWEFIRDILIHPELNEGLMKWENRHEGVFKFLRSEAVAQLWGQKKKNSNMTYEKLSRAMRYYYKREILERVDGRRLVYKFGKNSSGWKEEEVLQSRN
As to conditions: protein: recombinant; tags: N-terminal GST; dsDNA, one strand shown. In a few lines:
as §1

The next experiment has as its target ETV1 (Homo sapiens, UniProt P50549 1-477). Conditions: protein: recombinant; tags: N-terminal GST; dsDNA, one strand shown. An outline of the steps: as §1

Sequence of HSF1 (Q00613 whole entry): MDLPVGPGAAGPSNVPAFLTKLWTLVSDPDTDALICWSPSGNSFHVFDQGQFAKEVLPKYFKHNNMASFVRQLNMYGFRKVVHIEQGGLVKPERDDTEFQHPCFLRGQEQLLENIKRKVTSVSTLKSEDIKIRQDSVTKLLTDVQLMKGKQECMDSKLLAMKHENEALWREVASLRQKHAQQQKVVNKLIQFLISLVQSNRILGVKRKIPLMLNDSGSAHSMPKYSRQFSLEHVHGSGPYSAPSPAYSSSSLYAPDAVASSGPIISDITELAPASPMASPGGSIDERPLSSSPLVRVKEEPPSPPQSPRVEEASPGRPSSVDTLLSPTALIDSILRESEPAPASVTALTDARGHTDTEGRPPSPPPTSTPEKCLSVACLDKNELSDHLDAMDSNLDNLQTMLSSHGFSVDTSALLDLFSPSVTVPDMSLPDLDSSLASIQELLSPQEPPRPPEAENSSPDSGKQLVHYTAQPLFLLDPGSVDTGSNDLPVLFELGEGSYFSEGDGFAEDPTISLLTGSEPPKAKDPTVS
Sequence of ELF4 (Q99607 whole entry): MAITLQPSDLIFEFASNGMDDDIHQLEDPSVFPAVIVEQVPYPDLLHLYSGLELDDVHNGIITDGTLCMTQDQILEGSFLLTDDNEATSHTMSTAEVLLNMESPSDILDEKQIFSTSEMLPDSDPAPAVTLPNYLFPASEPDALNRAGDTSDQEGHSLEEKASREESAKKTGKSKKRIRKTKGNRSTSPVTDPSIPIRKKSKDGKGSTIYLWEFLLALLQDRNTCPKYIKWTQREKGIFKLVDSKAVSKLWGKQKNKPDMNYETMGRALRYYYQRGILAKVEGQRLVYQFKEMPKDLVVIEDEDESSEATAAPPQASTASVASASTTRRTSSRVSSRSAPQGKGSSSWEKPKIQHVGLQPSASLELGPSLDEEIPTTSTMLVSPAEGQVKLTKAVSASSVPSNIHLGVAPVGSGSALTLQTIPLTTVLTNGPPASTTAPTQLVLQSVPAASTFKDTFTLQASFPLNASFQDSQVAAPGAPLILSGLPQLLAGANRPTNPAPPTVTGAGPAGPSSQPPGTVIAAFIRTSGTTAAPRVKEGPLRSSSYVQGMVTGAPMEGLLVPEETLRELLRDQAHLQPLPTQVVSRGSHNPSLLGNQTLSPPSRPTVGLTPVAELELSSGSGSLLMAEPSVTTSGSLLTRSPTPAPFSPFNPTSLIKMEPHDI
Sequence of ETV5 (P41161 whole entry): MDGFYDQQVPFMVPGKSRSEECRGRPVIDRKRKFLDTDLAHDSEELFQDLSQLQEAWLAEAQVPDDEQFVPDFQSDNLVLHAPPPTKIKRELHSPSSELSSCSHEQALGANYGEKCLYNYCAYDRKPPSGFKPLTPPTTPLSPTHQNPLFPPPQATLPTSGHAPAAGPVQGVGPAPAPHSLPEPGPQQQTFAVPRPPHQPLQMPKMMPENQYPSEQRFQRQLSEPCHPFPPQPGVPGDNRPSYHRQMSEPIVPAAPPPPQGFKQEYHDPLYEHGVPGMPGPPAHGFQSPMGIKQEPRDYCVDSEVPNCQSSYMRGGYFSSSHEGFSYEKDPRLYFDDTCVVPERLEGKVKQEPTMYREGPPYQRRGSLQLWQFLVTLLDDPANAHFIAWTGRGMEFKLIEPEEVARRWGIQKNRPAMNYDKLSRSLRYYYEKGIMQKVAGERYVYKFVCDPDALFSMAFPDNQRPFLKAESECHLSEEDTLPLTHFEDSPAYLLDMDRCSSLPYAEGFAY
Sequence of ETV1 (P50549 whole entry): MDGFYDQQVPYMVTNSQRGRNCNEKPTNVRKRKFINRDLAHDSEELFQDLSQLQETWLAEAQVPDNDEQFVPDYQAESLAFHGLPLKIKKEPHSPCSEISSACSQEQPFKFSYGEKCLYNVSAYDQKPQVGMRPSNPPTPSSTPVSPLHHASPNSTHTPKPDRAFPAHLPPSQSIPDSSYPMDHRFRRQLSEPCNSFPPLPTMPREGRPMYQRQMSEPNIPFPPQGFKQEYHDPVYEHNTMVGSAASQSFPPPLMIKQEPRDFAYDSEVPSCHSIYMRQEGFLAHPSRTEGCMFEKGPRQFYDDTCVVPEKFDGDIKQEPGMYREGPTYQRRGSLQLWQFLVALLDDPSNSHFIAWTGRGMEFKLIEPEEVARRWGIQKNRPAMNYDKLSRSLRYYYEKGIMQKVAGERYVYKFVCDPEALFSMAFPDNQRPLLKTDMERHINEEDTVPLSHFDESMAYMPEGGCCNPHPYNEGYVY

Regarding CCGGCA, the binding signal with FEV is 1.53 fold enrichment (6-mer frequency, TF over GST control); in the experiment with ETV5, 1.47 fold enrichment (6-mer frequency, TF over GST control); with HSF1 it was 1.01 fold enrichment (6-mer frequency, TF over GST control); in the experiment with SPIC, 1.32 fold enrichment (6-mer frequency, TF over GST control); in the experiment with ELF4 it was 1.28 fold enrichment (6-mer frequency, TF over GST control); with ELK4 it was 1.24 fold enrichment (6-mer frequency, TF over GST control). Moreover, the binding signal is 1.28 fold enrichment (6-mer frequency, TF over GST control) in the experiment with ETV2; 1.31 fold enrichment (6-mer frequency, TF over GST control) with ELF3; 1.46 fold enrichment (6-mer frequency, TF over GST control) in the experiment with ETV1.
On to CGCTCC, for which the binding signal with FEV is 1.34 fold enrichment (6-mer frequency, TF over GST control); in the experiment with ETV5 it was 1.31 fold enrichment (6-mer frequency, TF over GST control); in the experiment with HSF1, 1.09 fold enrichment (6-mer frequency, TF over GST control); with SPIC it was 1.33 fold enrichment (6-mer frequency, TF over GST control); with ELF4, 1.38 fold enrichment (6-mer frequency, TF over GST control); with ELK4, 1.41 fold enrichment (6-mer frequency, TF over GST control). In addition, the binding signal was 1.36 fold enrichment (6-mer frequency, TF over GST control) in the experiment with ETV2; 1.3 fold enrichment (6-mer frequency, TF over GST control) with ELF3; 1.26 fold enrichment (6-mer frequency, TF over GST control) with ETV1.
For the sequence CTTGAC, the binding signal with FEV is 1.18 fold enrichment (6-mer frequency, TF over GST control); in the experiment with ETV5, 1.14 fold enrichment (6-mer frequency, TF over GST control); with HSF1 it was 1.02 fold enrichment (6-mer frequency, TF over GST control); with SPIC it was 1.14 fold enrichment (6-mer frequency, TF over GST control); in the experiment with ELF4, 1.27 fold enrichment (6-mer frequency, TF over GST control); with ELK4 it was 1.37 fold enrichment (6-mer frequency, TF over GST control). Further, the binding signal with ETV2 was 1.33 fold enrichment (6-mer frequency, TF over GST control); with ELF3, 1.33 fold enrichment (6-mer frequency, TF over GST control); with ETV1, 1.33 fold enrichment (6-mer frequency, TF over GST control).
Turning to GTCTTC, the binding signal is 1.34 fold enrichment (6-mer frequency, TF over GST control) with FEV; 1.31 fold enrichment (6-mer frequency, TF over GST control) with ETV5; 1.17 fold enrichment (6-mer frequency, TF over GST control) with HSF1; 1.18 fold enrichment (6-mer frequency, TF over GST control) with SPIC; 1.23 fold enrichment (6-mer frequency, TF over GST control) in the experiment with ELF4; 1.14 fold enrichment (6-mer frequency, TF over GST control) with ELK4. Moreover, the binding signal in the experiment with ETV2 was 1.22 fold enrichment (6-mer frequency, TF over GST control); with ELF3 it was 1.46 fold enrichment (6-mer frequency, TF over GST control); in the experiment with ETV1, 1.29 fold enrichment (6-mer frequency, TF over GST control).
Regarding ATGGGC, the binding signal with FEV is 1.28 fold enrichment (6-mer frequency, TF over GST control); in the experiment with ETV5 it was 1.25 fold enrichment (6-mer frequency, TF over GST control); in the experiment with HSF1 it was 1.03 fold enrichment (6-mer frequency, TF over GST control); in the experiment with SPIC, 1.35 fold enrichment (6-mer frequency, TF over GST control); in the experiment with ELF4 it was 1.35 fold enrichment (6-mer frequency, TF over GST control); in the experiment with ELK4 it was 1.49 fold enrichment (6-mer frequency, TF over GST control). Further, the binding signal with ETV2 was 1.17 fold enrichment (6-mer frequency, TF over GST control); with ELF3, 1.24 fold enrichment (6-mer frequency, TF over GST control); with ETV1, 1.19 fold enrichment (6-mer frequency, TF over GST control).
Take GGCACT: the binding signal is 1.46 fold enrichment (6-mer frequency, TF over GST control) with FEV; 1.32 fold enrichment (6-mer frequency, TF over GST control) in the experiment with ETV5; 1.03 fold enrichment (6-mer frequency, TF over GST control) in the experiment with HSF1; 1.24 fold enrichment (6-mer frequency, TF over GST control) in the experiment with SPIC; 1.26 fold enrichment (6-mer frequency, TF over GST control) in the experiment with ELF4; 1.28 fold enrichment (6-mer frequency, TF over GST control) with ELK4. Moreover, the binding signal is 1.19 fold enrichment (6-mer frequency, TF over GST control) in the experiment with ETV2; 1.29 fold enrichment (6-mer frequency, TF over GST control) with ELF3; 1.38 fold enrichment (6-mer frequency, TF over GST control) in the experiment with ETV1.
As for ATGGAC, the binding signal with FEV is 1.3 fold enrichment (6-mer frequency, TF over GST control); in the experiment with ETV5, 1.3 fold enrichment (6-mer frequency, TF over GST control); with HSF1 it was 1.01 fold enrichment (6-mer frequency, TF over GST control); in the experiment with SPIC, 1.34 fold enrichment (6-mer frequency, TF over GST control); with ELF4, 1.2 fold enrichment (6-mer frequency, TF over GST control); in the experiment with ELK4 it was 1.17 fold enrichment (6-mer frequency, TF over GST control). In addition, the binding signal with ETV2 is 1.33 fold enrichment (6-mer frequency, TF over GST control); with ELF3, 1.42 fold enrichment (6-mer frequency, TF over GST control); in the experiment with ETV1, 1.18 fold enrichment (6-mer frequency, TF over GST control).
